Values joined by “and” are separate entries in the source; they are usually repeats but may differ in a detail not shown here. Identical values can stand only once. Records with an inconclusive call do not appear. Where a call stands in place of a potency, no number is given. Some compounds were tested as several samples or in several runs, with calls that do not always agree. Active and inactive are the calls of the source. Unless noted, the call rests on the fitted dose curve; in most records, active means well fitted curve in the direction sought with a large enough effect in the repeat runs; inconclusive means weak or mixed curves; inactive means flat fitted curve, though single readings scatter.
Experiments:
[1] = qHTS assay to test for compound auto fluorescence at 535 nm (green) in HEK293 cells (AID 720680)
[2] = qHTS assay to test for compound auto fluorescence at 460 nm (blue) in HEK293 cell free culture (AID 720681)
Procedure, shortened: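 Compounds were added to cell-free DMEM with 10% FBS and fluorescence read directly. The blue channel used 405 nm excitation and 460 nm emission, with triamterene as the reference fluorophore.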

[3] = qHTS assay to test for compound auto fluorescence at 535 nm (green) in HEK293 cell free culture (AID 720682)
Procedure, shortened: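 Read-out: 485/535 nm fluorescence intensity, calibrated against fluorescein. Medium only (DMEM + 10% FBS, no cells); test compound or DMSO vehicle added by pintool before plate reading.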

[4] = qHTS assay to test for compound auto fluorescence at 590 nm (red) in HEK293 cell free culture (AID 720683)
Procedure, shortened: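 Cell-free wells of DMEM with 10% FBS received compound, and intrinsic fluorescence was read at excitation/emission 540/590 nm. Values expressed as equivalence to Rose Bengal sodium.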

[5] = qHTS assay to test for compound auto fluorescence at 590 nm (red) in HepG2 cell free culture (AID 720684)
Procedure, shortened: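 Rose Bengal sodium served as the reference for red signal. Test compounds were dispensed into serum-containing MEM (10% FBS) without cells, and plates were read at 540/590 nm.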

[6] = qHTS assay to test for compound auto fluorescence at 460 nm (blue) in HepG2 cell free culture (AID 720685)
Procedure, shortened: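 Cell-free plates of MEM plus 10% FBS received 23 nL compound or DMSO vehicle; blue-channel (405/460 nm) intensity scored against triamterene as reference fluorophore.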

[7] = qHTS assay to test for compound auto fluorescence at 535 nm (green) in HepG2 cell free culture (AID 720686)
[8] = qHTS assay to test for compound auto fluorescence at 460 nm (blue) in HepG2 cells (AID 720687)
Procedure, shortened: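 HepG2 cells in MEM with 10% FBS, attached overnight at 37 C, were exposed to compound or DMSO for 1 hr at 37 C, 5% CO2. Blue fluorescence was read at 405/460 nm, with triamterene as reference fluorophore.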

[9] = molecular target: Glucocorticoid receptor (Homo sapiens) (UniProt P04150); assay: qHTS assay to identify small molecule agonists of the glucocorticoid receptor (GR) signaling pathway (AID 720691; active means well fitted activation curve with a large enough effect in the signal ratio in the repeat runs, not every such curve was filed as active; the % refers to the signal ratio; further: potency means the concentration at half of the fitted maximal effect)
Procedure, shortened: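 Agonist-mode qHTS in HeLa cells stably expressing a glucocorticoid-response-element beta-lactamase reporter. Fluorescence intensity read with FRET substrate (2 h, room temperature) after 18 h compound treatment at 37 C.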

[10] = molecular target: Glucocorticoid receptor (Homo sapiens) (UniProt P04150); assay: qHTS assay to identify small molecule antagonists of the glucocorticoid receptor (GR) signaling pathway (AID 720692; active means well fitted inhibition curve with a large enough effect in the signal ratio in the repeat runs, not every such curve was filed as active; the % refers to the signal ratio; further: potency means the concentration at half of the fitted maximal effect)
Procedure, shortened: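 Inhibition of dexamethasone-driven (5 nM final) beta-lactamase expression was measured in GRE-reporter HeLa cells over 18 h at 37C. Fluorescence was read after 2 h with the B/G FRET substrate at room temperature.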

Glucocorticoid receptor (Homo sapiens), sequence (P04150 whole entry, looked up): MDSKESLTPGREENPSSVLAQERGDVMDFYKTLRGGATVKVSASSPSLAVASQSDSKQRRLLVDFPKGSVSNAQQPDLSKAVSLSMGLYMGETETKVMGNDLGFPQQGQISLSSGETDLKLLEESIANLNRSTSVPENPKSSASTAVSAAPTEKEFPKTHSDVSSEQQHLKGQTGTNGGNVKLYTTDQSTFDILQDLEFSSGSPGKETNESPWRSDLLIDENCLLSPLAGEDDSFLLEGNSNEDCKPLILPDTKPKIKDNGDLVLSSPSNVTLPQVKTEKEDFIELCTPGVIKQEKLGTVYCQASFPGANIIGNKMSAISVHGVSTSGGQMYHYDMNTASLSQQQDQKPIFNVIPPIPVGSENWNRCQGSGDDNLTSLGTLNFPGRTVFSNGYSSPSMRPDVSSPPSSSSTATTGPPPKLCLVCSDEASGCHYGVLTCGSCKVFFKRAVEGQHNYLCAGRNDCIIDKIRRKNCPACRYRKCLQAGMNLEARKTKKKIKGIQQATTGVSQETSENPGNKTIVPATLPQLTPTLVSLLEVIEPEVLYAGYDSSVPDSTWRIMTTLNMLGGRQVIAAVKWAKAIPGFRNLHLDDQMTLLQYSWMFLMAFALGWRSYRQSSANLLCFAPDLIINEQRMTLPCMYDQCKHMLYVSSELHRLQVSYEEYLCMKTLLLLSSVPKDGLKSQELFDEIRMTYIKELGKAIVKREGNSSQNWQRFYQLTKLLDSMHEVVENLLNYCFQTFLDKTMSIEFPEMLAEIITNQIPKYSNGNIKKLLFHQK

## CN1C(C(=O)Nc2ccccn2)=C(O)c2ccccc2S1(=O)=O
[1]
  Potency: inactive
[2]
  outcome: inactive
[3]
  Potency: inactive
[4]
  Potency: inactive
[5]
  Potency: inactive
[6]
  outcome: inactive
[7]
  Potency: inactive
[8]
  outcome: inactive
[9]
  Potency: inactive
[10]
  Potency: inactive

## CC(C)=CCC/C(C)=C\CO
[1]
  Potency: inactive
[2]
  outcome: inactive
[3]
  Potency: inactive
[4]
  Potency: inactive
[5]
  Potency: inactive
[6]
  outcome: inactive
[7]
  Potency: inactive
[8]
  outcome: inactive
[9]
  Potency: inactive
[10]
  Potency: inactive

## c1ccncc1
[1]
  Potency: inactive
[2]
  outcome: inactive
[3]
  Potency: inactive
[4]
  Potency: inactive
[5]
  Potency: inactive
[6]
  outcome: inactive
[7]
  Potency: inactive
[8]
  outcome: inactive

## C#C[C@]1(O)CC[C@H]2[C@@H]3CCc4cc(OC)ccc4[C@H]3CC[C@@]21C
[1]
  Potency: inactive
[2]
  outcome: inactive
[3]
  Potency: inactive
[4]
  Potency: inactive
[5]
  Potency: inactive
[6]
  outcome: inactive
[7]
  Potency: inactive
[8]
  outcome: inactive
[9]
  Potency: inactive

## Cc1cccc(N(C)C(=S)Oc2ccc3ccccc3c2)c1
[1]
  Potency: inactive
[2]
  outcome: inactive
[3]
  Potency: inactive
[4]
  Potency: inactive
[5]
  Potency: inactive
[6]
  fluorescence, % of fluorescent control: -0.0096% [at 18.6 µM] (inactive)
[7]
  Potency: inactive
[8]
  outcome: inactive
[9]
  Potency: inactive
[10]
  Potency: inactive

## NNc1ccc(C(=O)O)cc1
[1]
  Potency: inactive
[2]
  outcome: inactive
[3]
  Potency: inactive
[4]
  Potency: inactive
[5]
  Potency: inactive
[6]
  outcome: inactive
[7]
  Potency: inactive
[8]
  outcome: inactive

## CCCCC(CC)COCC1CO1 (configuration not stated)
[1]
  Potency: inactive
[2]
  outcome: inactive
[3]
  Potency: inactive
[4]
  Potency: inactive
[5]
  Potency: inactive
[6]
  outcome: inactive
[7]
  Potency: inactive
[8]
  outcome: inactive
[9]
  Potency: inactive
[10]
  Potency: inactive

## Oc1ccc(O)cc1
[1]
  Potency: inactive
[2]
  outcome: inactive
[3]
  Potency: inactive
[4]
  Potency: inactive
[5]
  Potency: inactive
[6]
  outcome: inactive
[7]
  Potency: inactive
[8]
  outcome: inactive
[9]
  Potency: inactive

## O=CCCCC=O
[1]
  Potency: inactive
[2]
  outcome: inactive
[3]
  Potency: inactive
[4]
  Potency: inactive
[5]
  Potency: inactive
[6]
  outcome: inactive
[7]
  Potency: inactive
[8]
  outcome: inactive
[9]
  Potency: inactive

## Cc1cccc([N+](=O)[O-])c1C
[1]
  Potency: inactive
[2]
  outcome: inactive
[3]
  Potency: inactive
[4]
  Potency: inactive
[5]
  Potency: inactive
[6]
  outcome: inactive
[7]
  Potency: inactive
[8]
  outcome: inactive

## CCOC(=O)C(C#N)=C(c1ccccc1)c1ccccc1
[1]
  Potency: inactive
[2]
  outcome: inactive
[3]
  Potency: inactive
[4]
  Potency: inactive
[5]
  Potency: inactive
[6]
  outcome: inactive
[7]
  Potency: inactive
[8]
  outcome: inactive

## O=S(=O)(O)c1ccc(O)cc1
[1]
  Potency: inactive
[2]
  outcome: inactive
[3]
  Potency: inactive
[4]
  Potency: inactive
[5]
  Potency: inactive
[6]
  outcome: inactive
[7]
  Potency: inactive
[8]
  outcome: inactive
[9]
  Potency: inactive
[10]
  Potency: inactive

## CCCc1c(OCCCCc2nn[nH]n2)ccc(C(C)=O)c1O
[1]
  Potency: inactive
[2]
  outcome: inactive
[3]
  Potency: inactive
[4]
  Potency: inactive
[5]
  Potency: inactive
[6]
  outcome: inactive
[7]
  Potency: inactive
[8]
  outcome: inactive
[9]
  Potency: inactive
[10]
  Potency: 23.9 µM (active)

## CCC(C)(O)CCCC(C)C (configuration not stated)
[1]
  Potency: inactive
[2]
  outcome: inactive
[3]
  Potency: inactive
[4]
  Potency: inactive
[5]
  Potency: inactive
[6]
  outcome: inactive
[7]
  Potency: inactive
[8]
  outcome: inactive
[9]
  Potency: inactive
[10]
  Potency: inactive

## C=C(C)C(=O)OCCOC(=O)C(=C)C
[1]
  Potency: inactive
[2]
  outcome: inactive
[3]
  Potency: inactive
[4]
  Potency: inactive
[5]
  Potency: inactive
[6]
  outcome: inactive
[7]
  Potency: inactive
[8]
  outcome: inactive
[9]
  Potency: inactive
[10]
  Potency: inactive

## c1cc(-c2ccncc2)ccn1
[1]
  Potency: inactive
[2]
  outcome: inactive
[3]
  Potency: inactive
[4]
  Potency: inactive
[5]
  Potency: inactive
[6]
  outcome: inactive
[7]
  Potency: inactive
[8]
  outcome: inactive
[9]
  Potency: inactive
[10]
  Potency: inactive

## O=C(O)c1ccccc1Nc1cccc(C(F)(F)F)c1
[1]
  Potency: inactive
[2]
  outcome: inactive
[3]
  Potency: inactive
[4]
  Potency: inactive
[5]
  Potency: inactive
[6]
  outcome: inactive
[7]
  Potency: inactive
[8]
  outcome: inactive
[10]
  Potency: 49 µM (active)

## Cc1ccc(C)c(O)c1C
[1]
  Potency: inactive
[2]
  outcome: inactive
[3]
  Potency: inactive
[4]
  Potency: inactive
[5]
  Potency: inactive
[6]
  outcome: inactive
[7]
  Potency: inactive
[8]
  outcome: inactive
[9]
  Potency: inactive
[10]
  Potency: inactive

## CC(C)(C)NC(=O)[C@H]1CC[C@H]2[C@@H]3CC[C@H]4NC(=O)C=C[C@]4(C)[C@H]3CC[C@]12C
[1]
  Potency: inactive
[2]
  outcome: inactive
[3]
  Potency: inactive
[4]
  Potency: inactive
[5]
  Potency: inactive
[6]
  outcome: inactive
[7]
  Potency: inactive
[8]
  outcome: inactive
[9]
  Potency: inactive
[10]
  Potency: inactive

## c1ccc2c(c1)c1cccc3ccc4cccc2c4c31
[1]
  Potency: inactive
[2]
  outcome: inactive
[3]
  Potency: inactive
[4]
  Potency: inactive
[5]
  Potency: inactive
[6]
  outcome: inactive
[7]
  Potency: inactive
[8]
  outcome: inactive
[9]
  Potency: 48.6 µM (active) and inactive
[10]
  Potency: inactive

## COC(=O)C1=C(C)NC(C)=C(C(=O)OCCN(C)Cc2ccccc2)C1c1cccc([N+](=O)[O-])c1 (configuration not stated)
[1]
  Potency: inactive
[2]
  outcome: inactive
[3]
  Potency: inactive
[4]
  Potency: inactive
[5]
  Potency: inactive
[6]
  outcome: inactive
[7]
  Potency: inactive
[8]
  outcome: inactive
[10]
  Potency: 23.9 µM (active) and 43.4 µM (active)

## Nc1ncn([C@@H]2O[C@H](CO)[C@@H](O)[C@H]2O)c(=O)n1
[1]
  Potency: inactive
[2]
  outcome: inactive
[3]
  Potency: inactive
[4]
  Potency: inactive
[5]
  Potency: inactive
[6]
  outcome: inactive
[7]
  Potency: inactive
[8]
  outcome: inactive
[9]
  Potency: inactive
[10]
  Potency: 3.01 µM (active) and 1.74 µM (active)

## CC(C)OC(=O)C(C)(C)Oc1ccc(C(=O)c2ccc(Cl)cc2)cc1
[1]
  Potency: inactive
[2]
  outcome: inactive
[3]
  Potency: inactive
[4]
  Potency: inactive
[5]
  Potency: inactive
[6]
  outcome: inactive
[7]
  Potency: inactive
[8]
  outcome: inactive
[9]
  Potency: inactive
[10]
  Potency: inactive
